# From PubChem BioAssay (Tox21)
# Where “and” joins values, the source holds several entries; their conditions need not be identical. Identical values can stand only once. Inconclusive results are not listed. Unmarked numbers belong to inactive results. Calls of active or inactive are those of the source. Calls come from the whole dose curve; as a rule, active = well fitted inhibition curve with a large enough effect in the repeat runs; inconclusive = weak or mixed curves; inactive = flat fitted curve, though single readings scatter.
# Molecular target: Luciferin 4-monooxygenase (Photinus pyralis) (UniProt P08659)
# Experiment: qHTS assay to identify small molecule inhibitors of firefly luciferase (AID 1224835); note: nearly all actives have a fitted effect of over 25% in size
# Conditions: purified P. pyralis luciferase, luminescence inhibition; series mostly up to 115 µM; activity change, negative = inhibition: at the top concentration
# Text: U.S. Tox21 Program National Center for Advancing Translational Sciences [NCATS] NIH Chemical Genomics Center [NCGC] U.S. Environmental Protection Agency [EPA] National Institutes of Environmental Health Sciences [NIEHS] National Toxicology Program [NTP] U.S. Food and Drug Administration [FDA] Tox21 Assay Overview: Firefly (Photinus pyralis) luciferase is one of the most commonly used transcriptional reporters. Firefly luciferase reporter-gene assays are generally considered one of the most sensitive assay types (Wood, 1995; Wood, 1998). However, it was initially observed, in 1991, by Thompson et al., that compounds that resemble the substrates of firefly luciferase (FLuc) can act as competitive inhibitors of the enzyme, and that these compounds, upon interaction with luciferase in the cell, can actually stabilize the protein and increase its half-life. Previous profiling work by other groups to determine the prevalence of compounds that affect FLuc enzymatic activity (PubChem AID 411) identified that ~3% of the MLSMR library (then at ~72K) inhibited FLuc. […] Thus the Tox21 10K library is profiled for activity against FLuc using a biochemical assay of purified FLuc and KM concentrations of FLuc substrates (D-luciferin and ATP).
# These assay plates were then treated with 23nL of compound or DMSO using a Kalypsys pin tool, which allows for delivery of a 6-point interplate titration of each compound to the assay plate (quantitative HTS.) 1 uL of firefly luciferase mix (containing 50 mM Tris acetate, pH 7.6, 0.04 uM P. pyralis luciferase, 0.01% Tween, 0.05% BSA and dH2O) was then delivered by FRD to each well. Luciferase activity was then measured using a ViewLux CCD imager.
# % is set by controls: 0 for no effect and ±100 for the full control effect.
# Sequence of Luciferin 4-monooxygenase (Photinus pyralis) (P08659 whole entry, looked up): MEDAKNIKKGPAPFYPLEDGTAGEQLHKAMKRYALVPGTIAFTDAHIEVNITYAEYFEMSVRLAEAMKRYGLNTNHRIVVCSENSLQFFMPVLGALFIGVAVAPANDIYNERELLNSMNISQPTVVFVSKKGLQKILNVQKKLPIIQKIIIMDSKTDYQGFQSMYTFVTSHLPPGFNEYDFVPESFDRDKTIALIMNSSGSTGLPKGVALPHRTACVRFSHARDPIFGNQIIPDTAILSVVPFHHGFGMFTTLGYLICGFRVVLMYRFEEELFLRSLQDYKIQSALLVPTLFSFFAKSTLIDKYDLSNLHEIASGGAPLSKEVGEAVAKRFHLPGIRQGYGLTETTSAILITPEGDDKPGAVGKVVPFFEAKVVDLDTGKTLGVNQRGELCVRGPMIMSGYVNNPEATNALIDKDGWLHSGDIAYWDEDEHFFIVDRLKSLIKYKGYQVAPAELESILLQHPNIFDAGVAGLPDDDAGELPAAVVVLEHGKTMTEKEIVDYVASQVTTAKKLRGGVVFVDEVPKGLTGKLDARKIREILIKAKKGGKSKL
Structure (SMILES),"activity change, negative = inhibition",Potency
CC1(C)C(C=C(Cl)Cl)C1C(=O)OC(C#N)c1ccc(F)c(Oc2ccccc2)c1 (stereo not given),-0.406%,–
CCC(C)c1cccc(C(C)CC)c1O (stereo not given),-11.1%,–
CCC(OC(C)=O)C(CC(C)NC)(c1ccccc1)c1ccccc1 (stereo not given),3.11%,–
CO/N=C(\C(=O)OC)c1ccccc1CO/N=C(\C)c1cccc(C(F)(F)F)c1,1.16%,–
COC(=O)C(C)N(C(=O)c1ccco1)c1c(C)cccc1C (stereo not given),2.61%,–
O=C1C(Cl)=C(Cl)C(=O)C(Cl)=C1Cl,–,31.6 µM (active) and 15.9 µM (active)
CC[C@H](C)[C@H]1O[C@]2(C=C[C@@H]1C)C[C@@H]1C[C@@H](C/C=C(\C)[C@@H](O[C@H]3C[C@H](OC)[C@@H](O[C@H]4C[C@H](OC)[C@@H](NC)[C@H](C)O4)[C@H](C)O3)[C@@H](C)/C=C/C=C3\CO[C@@H]4[C@H](O)C(C)=C[C@@H](C(=O)O1)[C@]34O)O2,-0.393%,–
CCCC[N+]1(C)CCCC1 (tested in a mixture with another compound),-5.09%,–
CC1CCCC1,-1.32%,–
O=C1C2(Cl)C3(Cl)C4(Cl)C(Cl)(Cl)C5(Cl)C3(Cl)C1(Cl)C5(Cl)C24Cl (stereo not given),–,inactive
N#Cc1c2ccccc2cc2ccccc12,-5.85%,–
O=C(N[C@H]1N=C(c2ccccc2F)c2cccc3c2N(CC3)C1=O)c1cc2ccccc2[nH]1,0.0635% [at 52.9 µM],–
Cc1cc(C2CC2)nc(Nc2ccccc2)n1,–,39.9 µM (active)
[O-][Cl+3]([O-])([O-])O,2.75%,–
c1ccc(Nc2ccc(Nc3ccccc3)cc2)cc1,–,28.1 µM (active)
CC(=O)C(Cl)C(=O)N(C)C (stereo not given),3.21%,–
CCC(C)Nc1c([N+](=O)[O-])cc(C(C)(C)C)cc1[N+](=O)[O-] (stereo not given),–,71 µM (active)
O=C(CCCCl)c1ccc(F)cc1,–,15.5 µM (active)
CCc1cccc(C)c1N(C(=O)CCl)[C@@H](C)COC,0.446%,–
CCN(CC)Cc1nccn1-c1ccc([N+](=O)[O-])cc1C(=O)c1ccccc1Cl,-1.94% [at 52.9 µM],–

Structure (SMILES),"activity change, negative = inhibition",Potency
CSC(=O)c1c(C(F)F)nc(C(F)(F)F)c(C(=O)SC)c1CC(C)C,5.03%,–
O=S1(=O)OCC2C(CO1)C1(Cl)C(Cl)=C(Cl)C2(Cl)C1(Cl)Cl (stereo not given),–,39.9 µM (active)
COc1ccc2c3c1O[C@H]1[C@H](O)CC[C@H]4[C@@H](C2)N(C)CC[C@@]341,1.57%,–
CCNS(=O)(=O)C(F)(F)C(F)(F)C(F)(F)C(F)(F)C(F)(F)C(F)(F)C(F)(F)C(F)(F)F,1.04%,–
O=S(=O)(O)F,-5.19%,–
CNC(=O)/C=C(\C)OP(=O)(OC)OC,3.6%,–
CO/N=C(/C1=NOCCO1)c1ccccc1Oc1ncnc(Oc2ccccc2Cl)c1F,4.53%,–
COc1c2c(cc3c1OCO3)CCN(C)C2,5.5% [at 52.9 µM],–
N#CCCl,0.846%,–
COc1cnc(OC)n2nc(NS(=O)(=O)c3c(OCC(F)F)cccc3C(F)(F)F)nc12,-0.575%,–
Brc1ccc(Oc2ccc(Br)cc2Br)c(Br)c1,–,35.6 µM (active)
[O]=[Cr][O][Cr]=[O],2.72%,–
CC(Cc1ccc(O)cc1)NCC(O)c1cc(O)cc(O)c1 (stereo not given),-2.36% [at 52.9 µM],–
COP(=O)(OC)O/C(=C\Cl)c1cc(Cl)c(Cl)cc1Cl,-0.217%,–
N#Cc1sc2c(=O)c3ccccc3c(=O)c=2sc1C#N,–,4.48 µM (active)
Cc1cccc(Cc2cnc[nH]2)c1C,-1.22% [at 52.9 µM],–
CC(C)[C@@H](Nc1ccc(C(F)(F)F)cc1Cl)C(=O)OC(C#N)c1cccc(Oc2ccccc2)c1 (stereo not given in full),-0.354%,–
CCC[CH2][Sn]([CH2]CCC)([O]C(C)=O)[O]C(C)=O,0.75%,–
CC(C)Br,0.819%,–
CCN(CC)CCN1C(=O)CN=C(c2ccccc2F)c2cc(Cl)ccc21,0.342% [at 52.9 µM],–
